# Laboratory results: PubChem BioAssay (EPA / NIEHS)
# Inconclusive results are not listed. The source made the active and inactive calls. How the source made its calls: active means hit-call score of the fitted dose curve at least 0.9, where 1 is the maximum; inconclusive means response in the unintended direction; inactive means score below 0.9.
# Experiment: CCTE_Mundy_HCI_hNP1_CellTiter: CCTE's Cell Titer-Glo 2 Assay in human neuroprogenitor cells for Viability, Mundy Lab (AID 2284241);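 on AC50: a hit is a drop in ATP luminescence versus DMSO meaning reduced viability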
# Procedure: CCTE_Mundy_HCI_hNP1_CellTiter is a multiplexed, cell-based-readout assay that uses neural stem cells derived from a neuroepithelial cell lineage of WA09 embryonic cells with measurements taken at […] after chemical dosing in a microplate: 96-well plate.CCTE_Mundy_HCI_hNP1_CellTiter is one component of the CCTE_Mundy_HCI_hNP1_CellTiter assay. It measures cell viability related to ATP content using Luminescent Reporter.Data from the assay component CCTE_Mundy_HCI_hNP1_CellTiter was analyzed at the endpoint CCTE_Mundy_HCI_hNP1_CellTiter in the positive analysis fitting direction relative to DMSO as the negative control and baseline of activity. Using a type of viability reporter, loss -of-signal activity can be used to understand viability effects.
# Human neural progenitor cells (hNP1) were obtained as cryopreserved cells from ArunA Biomedical, Athens Georgia. Cells are plated on pre-coated poly-L-ornithine/laminin clear bottom and opaque 96 well plates (day 0). Plates are placed in a 37 °C, 5% CO2 incubator for 40 to 44 hours at which time plates are removed from the incubator and 10 uL of a freshly made chemical solution is added to each well. Cell viability was based on number of cells per field or determined in sister plates using the CellTiter-Glo luminescent assay (Promega) which measures the amount of ATP present in each well. Twenty-four hours after chemical treatment, 50ul of CellTiter-Glo assay buffer was added to each well and the plate incubated for 30min at room temperature. Luminescence was then recorded in each well using a FLUOstar Optima plate reader (BMG LABTECH, Cary, NC).
Compound,outcome,AC50
[O-][Cl+]O,inactive,–
COC(=O)Nc1nc2ccccc2[nH]1,–,9.91 µM (active)
CN(C)[C@@H]1C(=O)C(C(N)=O)=C(O)[C@@]2(O)C(=O)C3=C(O)c4c(O)cccc4[C@@](C)(O)[C@H]3C[C@@H]12,inactive,–
COP(=S)(OC)SCN1C(=O)c2ccccc2C1=O,inactive,–
CNC(=O)Oc1cccc2c1OC(C)(C)C2,inactive,–
CC(C)COC(=O)c1ccccc1C(=O)OCC(C)C,inactive,–
CCC[CH2][Sn]([Cl])([CH2]CCC)[CH2]CCC,–,0.335 µM (active)
CC(C)(C)C(O)(CCc1ccc(Cl)cc1)Cn1cncn1 (stereo unspecified),inactive,–
Nc1cc(Cl)cc(C(=O)O)c1Cl,inactive,–
ClC1=C(Cl)C2(Cl)C3C(Cl)C=CC3C1(Cl)C2(Cl)Cl (stereo unspecified),–,13.4 µM (active)
OCCOCCO,inactive,–
